{"source": "PubChem BioAssay AID1508600", "about": "(Functional Genomics Laboratory (NCATS/FGL), 2020)", "note": "Hit rate of the full screen: of about 53,000 sequences, about 3,700 (7%) were called active.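 How the source made its calls: active means gene knockdowns whose robust z-score for IL-1 alpha signal is at least 2 or at most -2, so actives lie on both sides; inactive means the rest.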 The sample as a whole holds a higher share of actives than the screen did.", "data": [{"test": "Components of the Cytosolic LPS Sensing Pathway: Gene Identification via Genome-wide siRNA Screen;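 further: robust z of the log signal after scaling to non-targeting control siRNA wells of the plate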", "conditions": "RAW264.7 macrophages, IL-1a HTRF, actives lie on both sides, screened at 100 nM (by protocol), cells primed 5 h with Pam3CSK4 first", "summary_of_the_method": "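Supernatant IL-1a by HTRF from RAW264.7 cells primed with Pam3CSK4 (5 hours) and transfected with LipidA (24 hour) after 48h siRNA knockdown at 100 nM; cell viability checked with CellTiter-Glo.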", "values": [{"sequence": "CCUGGAGAUUCAGUACGAATT against Krt25", "z-score": "1.55 (inactive)"}, {"sequence": "GGAGGUAUUAUCUGAAUUGTT against Utp14a", "z-score": "1.17 (inactive)"}, {"sequence": "GGAACGUGUUCAAAAGAGUTT against Sos1", "z-score": "2.22 (active)"}, {"sequence": "GGAAGAGAGCCUCUGCCAATT against Ccnb2", "z-score": "2.28 (active)"}, {"sequence": "CGAUUACAUCCUUUUUGACTT against Gpn3", "z-score": "-0.228 (inactive)"}, {"sequence": "CGCUUCAUGACUUCUGAAUTT against Ppp1r32", "z-score": "0.0722 (inactive)"}, {"sequence": "CCACACUUUUCAGUAUAAUTT against Lin54", "z-score": "0.897 (inactive)"}, {"sequence": "GCUGCUUUGCUAUCUCCUGTT against Apof", "z-score": "-2.25 (active)"}, {"sequence": "GGAGAUGAACAAGGACCUATT against Apoa1", "z-score": "0.717 (inactive)"}, {"sequence": "GUUGUGUUCUGAUUGUUUUTT against Olfr1020", "z-score": "2.03 (active)"}, {"sequence": "GGUCUUAGAUAAUGUUAGATT against Gpr26", "z-score": "0.718 (inactive)"}, {"sequence": "GGAGGCUGAGUAUUGGCUUTT against Pi4k2b", "z-score": "-1.06 (inactive)"}, {"sequence": "CCCAAUUUUUAGUUGCUAATT against Rab2b", "z-score": "0.0495 (inactive)"}, {"sequence": "CGAGAUGUCCCAGAAUCAUTT against Wdr75", "z-score": "-2.26 (active)"}, {"sequence": "GCAAGAUGAGAAGGAUUUUTT against Zfp691", "z-score": "0.591 (inactive)"}, {"sequence": "GGAAUCCUCUAAAUGACCUTT against Vmn1r174", "z-score": "-1.49 (inactive)"}, {"sequence": "GGGUUAUGGACACUACCCATT against Tnk1", "z-score": "-1.84 (inactive)"}, {"sequence": "GGCGGAGUUUUUAAUACUCTT against Upb1", "z-score": "1.79 (inactive)"}, {"sequence": "GGAGCUAGCUGAGUUCAUGTT against Arhgap4", "z-score": "1.22 (inactive)"}, {"sequence": "CCCAGGUGAGGAUUGAUAATT against Rit2", "z-score": "0.667 (inactive)"}, {"sequence": "GGUGGUCCAGACCAAGUACTT against Pfdn5", "z-score": "-1.02 (inactive)"}, {"sequence": "GGUCAAUUGUCCAUAUGACTT against Tox3", "z-score": "-2.24 (active)"}, {"sequence": "GGACUUAGACAUCCACCUCTT against Llcfc1", "z-score": "-1.64 (inactive)"}, {"sequence": "GCGAACAUGUGUUUUACGUTT against H4c8", "z-score": "1.14 (inactive)"}, {"sequence": "GGGAAGAAGAUGGAAUUUATT against Smoc1", "z-score": "1.22 (inactive)"}, {"sequence": "CGGUAGAAGGCUUAGGCAATT against Aox1", "z-score": "-0.922 (inactive)"}, {"sequence": "GGGUGUUUGGAGAUUGUGUTT against Heatr3", "z-score": "-2.93 (active)"}, {"sequence": "CCAAGUAUAGCUCACAUAATT against Slc17a4", "z-score": "-1.7 (inactive)"}, {"sequence": "GGGUGUCAUAUAUAUUGCUTT against Gpr83", "z-score": "0.889 (inactive)"}, {"sequence": "CGUGGAGUAAGGAGAAUAUTT against Ints7", "z-score": "0.364 (inactive)"}, {"sequence": "CCACUCAAGCGGUAAGGAUTT against Slc22a1", "z-score": "4.16 (active)"}, {"sequence": "GCAAAUUUUAUAUGCGACUTT against Glipr1", "z-score": "-0.561 (inactive)"}, {"sequence": "GGUCUACCAUUUCACCUUGTT against Cops4", "z-score": "1.19 (inactive)"}, {"sequence": "GGGAAUCAUGAUAUGUUUCTT against Tmem186", "z-score": "-0.217 (inactive)"}, {"sequence": "CCCUCAGAUCUUUCAGUCUTT against Btbd16", "z-score": "-1.01 (inactive)"}, {"sequence": "GCCCACCUAAACCAACAGUTT against Dap", "z-score": "0.989 (inactive)"}, {"sequence": "CGAGUUCAUCAAAAAGGAATT against Kansl1l", "z-score": "0.708 (inactive)"}, {"sequence": "GGUUCUCGGUAAAUCCUGCTT against Slc35b1", "z-score": "-1.07 (inactive)"}, {"sequence": "CGGAUCGGUGCGAGAAUAATT against Gpatch3", "z-score": "0.61 (inactive)"}, {"sequence": "GGGCGAUGAAGAAGAGAAATT against Smad1", "z-score": "-0.443 (inactive)"}, {"sequence": "CGGCAGAAGGGUUUUUAUGTT against Rnf126", "z-score": "-0.365 (inactive)"}, {"sequence": "GGCCCAACAUAUAUCAAAUTT against Adck2", "z-score": "1.38 (inactive)"}, {"sequence": "GGCUGUGGUGCUCAAUAAGTT against Clstn2", "z-score": "-1.29 (inactive)"}, {"sequence": "GCAUUAAAGUAGAAGGUCUTT against Snx31", "z-score": "0.812 (inactive)"}, {"sequence": "GGCUUUCAGAGUUAACAAATT against Ptpn4", "z-score": "-0.727 (inactive)"}, {"sequence": "GGAGAUUCACUUUCUAUCUTT against B3gnt9", "z-score": "0.656 (inactive)"}, {"sequence": "GGGUUAUGGAUUUGAAGUGTT against Tmem131l", "z-score": "1.3 (inactive)"}, {"sequence": "GGCGAGAAAUUCUUCACAUTT against Plxna3", "z-score": "-1.51 (inactive)"}, {"sequence": "GGAGAUCUAUGACAAGAAATT against Idh1", "z-score": "-0.376 (inactive)"}, {"sequence": "GGAGAAUGAGUGGUAUCUGTT against Msh2", "z-score": "-1.48 (inactive)"}, {"sequence": "GUUCCCGUUCUACGAGAAGTT against Foxl2", "z-score": "1.22 (inactive)"}, {"sequence": "GGAAAGUGGACACCUUCCATT against Vezt", "z-score": "1.2 (inactive)"}, {"sequence": "CGAUGAUCGGCUCAACAAGTT against Rplp2", "z-score": "-0.401 (inactive)"}, {"sequence": "CCUCUCAUGUAUCCUGUGATT against Olfr292", "z-score": "-0.205 (inactive)"}, {"sequence": "GGAAAGAAGCAGCGGACUUTT against Nme7", "z-score": "2.29 (active)"}, {"sequence": "GGCAUUCAUGACAAUGGCUTT against Rab1b", "z-score": "-1.89 (inactive)"}, {"sequence": "GCCGUACCAUGUAAUGCCATT against Naa60", "z-score": "-2.05 (active)"}, {"sequence": "GGUUCCACAGUGGCAAAUGTT against Vmn1r202", "z-score": "0.957 (inactive)"}, {"sequence": "GAAGAUUAUCCAUUGCCCGTT against Lce1h", "z-score": "0.689 (inactive)"}, {"sequence": "CGGCCUGACAUCAACCUUGTT against Fam193b", "z-score": "-0.915 (inactive)"}, {"sequence": "GCACCUUCAACCAACAAGGTT against Dph3", "z-score": "-0.311 (inactive)"}, {"sequence": "GCUAAGGUCUUACUCCUGGTT against Cdca4", "z-score": "1.13 (inactive)"}, {"sequence": "GGAUCAAGUGGCUGAUUUGTT against Ube2t", "z-score": "-0.457 (inactive)"}, {"sequence": "GGAAAUUAGUGCUGGGCGUTT against Erbb3", "z-score": "0.424 (inactive)"}, {"sequence": "GAACACAAAUCUAGUAGACTT against Olfr1109", "z-score": "0.278 (inactive)"}, {"sequence": "GGAGUUUGUAUCAAACUUATT against Zcchc8", "z-score": "0.0121 (inactive)"}, {"sequence": "CGCAGGUAAUUUGUUUGUGTT against Mtnr1b", "z-score": "1.16 (inactive)"}, {"sequence": "CCAGUUUAUCACAUAACCUTT against Wasl", "z-score": "-0.928 (inactive)"}, {"sequence": "GGAAGAGAAGAAGGAACUUTT against Ada", "z-score": "-1.51 (inactive)"}, {"sequence": "GGCCUUGUAAAUUAUGCAUTT against Klhl23", "z-score": "0.61 (inactive)"}, {"sequence": "GGUUACAUGGAUUGAAGCUTT against Scrn3", "z-score": "0.183 (inactive)"}, {"sequence": "GUGGCAGCACGACCUAUUCTT against Alyref2", "z-score": "-0.175 (inactive)"}, {"sequence": "GGGAACUUUAGCUUAAAUUTT against Lypd6", "z-score": "0.135 (inactive)"}, {"sequence": "GGUCAUCAGAAGAAUCAAGTT against Arr3", "z-score": "2.13 (active)"}, {"sequence": "GGCCUGCUAUAUGCAUUCCTT against Krtap12-1", "z-score": "0.974 (inactive)"}, {"sequence": "GGGAUACAGAUUUUGUUUATT against Olfr1261", "z-score": "-0.116 (inactive)"}, {"sequence": "GGUUGGUUCUUACUUGAAATT against Mindy3", "z-score": "0.613 (inactive)"}, {"sequence": "GGAUUUGUUGGAAAUUGGATT against Anks1b", "z-score": "0.132 (inactive)"}, {"sequence": "GGUUUACAGCAUCAUUAAATT against Shmt1", "z-score": "0.345 (inactive)"}, {"sequence": "GGUAGCACUUACGUGAAAUTT against Mbd2", "z-score": "-0.655 (inactive)"}, {"sequence": "CCAGUGGAGUAAACUGUAATT against Ltbp1", "z-score": "2.24 (active)"}, {"sequence": "GCCCUAAAUCCUUUUAUUATT against Trpc7", "z-score": "2.78 (active)"}, {"sequence": "GGAUGAAAUGAACCUAGAGTT against Sh3pxd2b", "z-score": "-2.16 (active)"}, {"sequence": "CGCAUCUGUUUCUUUUCCCTT against 1700029P11Rik", "z-score": "-2.22 (active)"}, {"sequence": "GGAGGAAAUACAUGAUAAATT against Strap", "z-score": "-0.159 (inactive)"}, {"sequence": "GGGCUACAAGAAAAAGUAUTT against Krt85", "z-score": "2.69 (active)"}, {"sequence": "GGUAGUCAAGUCGAAAGUATT against Ccdc18", "z-score": "-2.19 (active)"}, {"sequence": "GGACUACUUCCCAAGAAUUTT against Gle1", "z-score": "0.365 (inactive)"}, {"sequence": "GGAUGUCUCCAUGAAGGAATT against Ccnb2", "z-score": "-1.12 (inactive)"}, {"sequence": "GGGCUGAAGAUGACUUCAATT against Topors", "z-score": "5.91 (active)"}, {"sequence": "CGAGAAACAGAGUAUCAAGTT against Utp23", "z-score": "0.776 (inactive)"}, {"sequence": "GGAGAACCCAUUAAAGAAATT against Amd1", "z-score": "0.408 (inactive)"}, {"sequence": "GCUGCUUUCUUUGGAGGACTT against Olfr484", "z-score": "2.27 (active)"}, {"sequence": "GGUUAAAUCGAUUUUGCAUTT against Acbd5", "z-score": "-0.185 (inactive)"}, {"sequence": "GCAUAAUUCUAAAGACGGGTT against Zfp143", "z-score": "-0.1 (inactive)"}, {"sequence": "GGUAACGGGACCAACACUUTT against Otop3", "z-score": "1.26 (inactive)"}, {"sequence": "GGUGCAUUUUCUAGAAUCATT against Usp45", "z-score": "0.933 (inactive)"}, {"sequence": "GGAGAAAGAUGGCAUAAUGTT against Slitrk6", "z-score": "-0.595 (inactive)"}, {"sequence": "GAUAUUCCUGCUCACAGUGTT against Olfr1265", "z-score": "-1.04 (inactive)"}, {"sequence": "GGCGGCUGAAAGUUUUGCATT against Pklr", "z-score": "0.94 (inactive)"}, {"sequence": "CCUGAUCCCAUGUAAAACATT against Sspn", "z-score": "-0.35 (inactive)"}, {"sequence": "GGAGGGAAUAGAGAAUCGGTT against A930024E05Rik", "z-score": "3.7 (active)"}, {"sequence": "CCAUUUUUGCUCAAUUUGCTT against Eif1ax", "z-score": "-0.943 (inactive)"}, {"sequence": "CCAAGAUUCAUAAGAAGGCTT against Tas2r131", "z-score": "0.646 (inactive)"}, {"sequence": "CCUCAUCAUAUUCUCCUGATT against Olfr869", "z-score": "-0.848 (inactive)"}, {"sequence": "GGAUAGUCAGAAAUGGAAATT against Chmp4c", "z-score": "-0.43 (inactive)"}, {"sequence": "GGCAAAUCAUUGAUCAGAATT against Mtrf1", "z-score": "-0.214 (inactive)"}, {"sequence": "GGACUUACAUGGAAUUUUATT against Eftud2", "z-score": "-2.07 (active)"}]}]}
